Measurements taken from PubChem BioAssay (NCATS).
Records with an inconclusive call do not appear. The source made the active and inactive calls. Calls follow the shape of the dose curve; as a rule, active = well fitted inhibition curve with a large enough effect; inconclusive = small, poorly fitted or top-dose-only effect; inactive = flat fitted curve, though single readings scatter. Where a SMILES comes first, the peptide text is derived from it. Bridges are numbered along the chain shown (N, C = ends). [ ]: non-standard residue; d: D form. hArg = N=C(N)NCCCC[C@H](N)C(=O)O; Mpa = O=C(O)CCS

Experiments:
Assay in all cases: qHTS profiling for inhibitors of Plasmodium falciparum proliferation (AID 504749); also: nearly all actives have a fitted effect of over 60% in size
Settings in all cases: P. falciparum in erythrocytes, SYBR Green DNA, 72 h; series mostly up to 28.7 µM
[1] = test system: CP250
Method in brief: (§1)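 Fluorescence of SYBR Green-bound parasite DNA, read at 485/535 nm, served as the growth measure. Infected erythrocytes were cultured with compound 72 h; artemisinin (0.29 uM) and DMSO wells defined the normalization range.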

[2] = test system: CP252
Method in brief: as §1

[3] = test system: CP256
Method in brief: as §1

[4] = test system: CP260
Method in brief: as §1

[5] = test system: CP262
Method in brief: as §1

[6] = test system: CP265
Method in brief: as §1

[7] = test system: CP266
Method in brief: as §1

[8] = test system: CP268
Method in brief: as §1

[9] = test system: CP269
Method in brief: as §1

[10] = test system: CP286
Method in brief: as §1

[11] = test system: CP291
Method in brief: as §1

[12] = test system: CP297
Method in brief: as §1

[13] = test system: CP305
Method in brief: as §1

[14] = test system: CP325
Method in brief: as §1

[15] = test system: CP329
Method in brief: as §1

[16] = test system: CP335
Method in brief: as §1

[17] = test system: DFO2036
Method in brief: as §1

[18] = test system: DIV14
Method in brief: as §1

[19] = test system: DIV17
Method in brief: as §1

[20] = test system: CP315
Method in brief: as §1

Measured: Potency

Cc1onc(-c2ccccc2)c1-c1ccc(S(N)(=O)=O)cc1
not listed: [20]
inactive: all other assays above

CCOc1cc(NC(C)=O)ccc1C(=O)OC
not listed: [7]
inactive: all other assays above

NS(=O)(=O)c1ccc(C(=O)O)cc1
not listed: [5]
inactive: all other assays above

CCCCCCCCCCC(CO)CCCCCCCC (stereo not given)
not listed: [9] | [13] | [18] | [19]
inactive: all other assays above

CCCCCCCC(=O)OCC(COC(=O)CCCCCCC)OC(=O)CCCCCCC
not listed: [7]
inactive: all other assays above

Cc1ncc(CO)c(CN)c1O
not listed: [5]
inactive: all other assays above

CC(=O)OCC(COC(C)=O)OC(C)=O
not listed: [16]
inactive: all other assays above

Cc1c(Cn2ccnc2)c2ccccc2n1CCC(=O)O
not listed: [14]
inactive: all other assays above

CC1CCc2cc(F)cc3c(=O)c(C(=O)O)cn1c23 (stereo not given)
not listed: [11]
inactive: all other assays above

COc1nccnc1NS(=O)(=O)c1ccc(N)cc1
not listed: [20]
inactive: all other assays above

Cc1c(C)c2c(c(C)c1OC(=O)c1cccnc1)CC[C@@](C)(CCC[C@H](C)CCC[C@H](C)CCCC(C)C)O2
not listed: [7]
inactive: all other assays above

O=C(/C=C/c1ccccc1)OCc1ccccc1
not listed: [16]
inactive: all other assays above

CN/C(=C\[N+](=O)[O-])NCCSCc1csc(CN(C)C)n1
not listed: [7]
inactive: all other assays above

CN1CCCN=C1COC(=O)C(O)(c1ccccc1)C1CCCCC1 (stereo not given)
not listed: [11] | [18]
inactive: all other assays above

NC(=O)[C@@H]1CSSCCC(=O)N[C@@H](CCCCN=C(N)N)C(=O)NCC(=O)N[C@@H](CC(=O)O)C(=O)N[C@@H](Cc2c[nH]c3ccccc23)C(=O)N2CCC[C@H]2C(=O)N1 ([Mpa][hArg]GDWPC-NH2; disulfide 1-7)
not listed: [7]
inactive: all other assays above

O=C(Cn1ccnc1[N+](=O)[O-])NCCO
not listed: [12]
inactive: all other assays above

CCOc1ccc(C(=O)OCCN(CC)CC)cc1
not listed: [5]
inactive: all other assays above

CC[N+](CC)(CC(=O)Nc1c(C)cccc1C)Cc1ccccc1
not listed: [5] | [18] | [19]
inactive: all other assays above

CC[N+](C)(CC)CCOC(=O)C1c2ccccc2Oc2ccccc21
not listed: [1] | [3] | [4] | [18]
inactive: all other assays above

CCOC(N)=O
not listed: [4]
inactive: all other assays above

COc1ccc2cc(CCC(C)=O)ccc2c1
not listed: [5] | [7]
inactive: all other assays above

O=C1C(c2[nH]c3ccccc3c2O)=Nc2ccccc21
not listed: [1] | [8] | [11] | [12] | [14] | [18] | [19]
inactive: all other assays above

COc1cc(C(=O)NCCCCCC(=O)O)cc(OC)c1OC
not listed: [4]
inactive: all other assays above

CCN(CC)C(=O)c1cccc(C)c1
not listed: [4]
inactive: all other assays above
